The structures appear in SMILES notation. Inconclusive results are not listed. The source made the active and inactive calls.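 How the source made its calls, unless noted: active means inhibition above 54%, about 3 SD of non-fluorescent compounds; inactive means the rest.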

Test [1] in a line: yeast TOR pathway RPL19A-GFP modulators, primary screen, cell-based, S. cerevisiae, multiplex flow cytometry (AID 1862; in the data active means percent of DMSO control GFP below about 86%;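 further: lower values mimic rapamycin by blocking the RPL19A rise seen in DMSO cells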). The note with it: S. cerevisiae RPL19A-GFP strain, flow cytometry fluorescence, 3 h; at 10 µM; stronger effect = lower value.
Test [2] can be described thus: modulators of MEP2-GFP levels in yeast, primary screen, S. cerevisiae, multiplex flow cytometry (AID 1867;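 active means GFP response, as percent of the DMSO control, above the screen-wide mean plus 3 SD, about 139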;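 further: median GFP channel fluorescence of barcode-gated MEP2-GFP cells measured by flow cytometry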). The note with it: S. cerevisiae MEP2-GFP strain, 3 h, at 10 µM, stronger effect = higher value, 100% means same as DMSO wells.
The nature of test [3]: modulators of CIT2-GFP expression in yeast, primary screen, S. cerevisiae, GFP fusion, multiplex flow cytometry (AID 1870;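 active means percent response above a set limit, the screen-wide mean plus 3 SD, cut at about 130% in these data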;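 further: barcoded CIT2-GFP strain pooled with four other GFP strains with rapamycin as positive control; median GFP fluorescence per well over plate mean of DMSO wells so 100% = DMSO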). The conditions noted are these: 3 h, at 10 µM, stronger effect = higher value.
The nature of test [4]: modulators of LAP4-GFP expression in yeast, primary screen, S. cerevisiae, multiplex flow cytometry (AID 1873;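 active means GFP signal, as percent of the solvent control, above the screen mean plus 3 SD, about 149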). The note with it: 3 h, at 10 µM, stronger effect = higher value.
The nature of test [5]: modulators of AGP1-GFP expression in yeast TOR pathway, primary screen, cell-based, multiplex flow cytometry, S. cerevisiae (AID 1887;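 active means GFP signal above the screen-wide mean plus 3 SD, that is over about 124.5% of the solvent control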;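 further: AGP1-GFP fusion strain of S. cerevisiae within a five-strain barcoded multiplex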). The note with it: 3 h, at 10 µM, stronger effect = higher value.
Test [6] is described as follows: inhibitors of CD8+ T cell-vesicle binding, pilot screen, LFA-1/ICAM-1 modulator project, MLPCN validation set, flow cytometry (AID 2523;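 active means response below a set limit, under 55% cells CD8-positive and vesicle-bound, and CD8 cells' 90th-percentile brightness under 279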;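 on vesicle binding response: mean PE anti-B7-1 fluorescence of CD8+ cells relative to row control; 100% = QL9-loaded vesicles with DMSO vehicle in the same plate row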). The conditions noted are these: 2C mouse CD8+ T cells, at 7 µM, stronger effect = lower value; double positive events: measured here: CD8+/vesicle+ event percentage.
The target of test [7] is Integrin beta-1 (Homo sapiens) + Integrin alpha-4 (Homo sapiens) (UniProt P13612+P05556). The test can be described thus: inhibition of HUTS-21 binding to VLA-4, pilot screen, VLA-4 allosteric modulator project, U937 cells, HUTS-21 mAb, flow cytometry, validation set (AID 2674;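 active means inhibition above 50%, about 3 SD of the validation set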;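 further: antibody binding induced by the VLA-4 ligand LDV present at three times its Kd; 0% = LDV ligand with antibody and no compound and 100% = antibody without LDV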). The conditions noted are these: HUTS-21 LIBS mAb binding, at 6.7 µM, stronger effect = higher value, binding induced by LDV ligand.

Test [8] in a line: superoxide lowering in aged yeast cells, pilot screen, validation compound set (AID 2706;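 active means superoxide response below 65% of plate, a cut near 3 SD across the whole screen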;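 further: yeast exposed to compound for one week at 30 degrees C before staining; 100% = mean of all compound wells on the same plate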). The conditions noted are these: S. cerevisiae aging, superoxide DHE fluorescence; at 10 µM; stronger effect = lower value.
The target in test [9] is Beta-adrenergic receptor kinase 1 (Homo sapiens) (UniProt P25098). Put plainly: GRK2 binders displacing RNA aptamer, biochemical, validation, human GRK2, bead flow cytometry (AID 488806;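 active means aptamer binding inhibition above 30%, about 3 SD of noise from non-fluorescent compounds; inactive means inhibition at or below 30%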). The conditions noted are these: bead-bound GRK2, FAM-aptamer displacement, at 10 µM, stronger effect = higher value.
Test [10] concerns the target Beta-2 adrenergic receptor (Homo sapiens) (UniProt P07550). Put plainly: beta2AR agonists driving receptor internalization, pilot screen, cell-based, FAP fluorogen, flow cytometry, validation set (AID 504459;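 active means percent response above 42, roughly 3 SD of non-fluorescent test compounds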;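 further: agonist-driven loss of surface beta2AR via internalization measured by FAP dye flow cytometry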). The note with it: Am2.2-beta2AR cells, FAP surface receptor flow cytometry; at 10 µM; stronger effect = higher value.
The target of test [11] is AP-2 complex subunit beta (Homo sapiens) (UniProt P63010). Put plainly: inhibitors of arrestin peptide binding to AP2, pilot screen, biochemical, validation set, GST-AP2 beads, flow cytometry (AID 504541).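 Further: AP2 carries R879A mutation and is captured from E. coli lysate; bead-bound FITC arrestin peptide fluorescence measuring arrestin peptide binding to AP2; 0% = DMSO wells and 100% = excess unlabeled arrestin peptide control.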 The conditions noted are these: FITC arrestin peptide, at 10 µM, stronger effect = higher value, AP2 beta2 appendage fragment, R879A mutant.
The nature of test [12]: yeast V-ATPase proton transport modulators, S. cerevisiae, pHLuorin, HTS validation (AID 504600; in the data active means response above about 15%;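 further: plate controls were DMSO for no effect and reference compound for full effect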). The conditions noted are these: S. cerevisiae pHLuorin cytosolic pH, at 10 µM, stronger effect = higher value.
Test [13] relates to anti-desmoglein-3 scFv antibody binding to human DSG3. The test can be described thus: inhibitors of anti-DSG3 scFv binding to DSG3, pilot screen, biochemical, validation compound set, bead-based, flow cytometry (AID 588368;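 active means binding below the plate cutoff, the plate median minus 3 SD, with a reading above zero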;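 further: signal is the median channel fluorescence of bead-bound GFP antibody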). The note with it: Protein G beads, DSG3-Fc, scFv-GFP binding, at 10 µM, stronger effect = lower value.
Test [14] is described as follows: inhibitors of fungal efflux pumps CDR1, CDR2, MDR1, pilot screen, validation compound set, multiplex, phenotypic (AID 588506;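 active means efflux inhibition above 0.42, the validation set average plus 4 SD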;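 further: Nile Red retained in cells so higher fluorescence means more efflux inhibition; 0 = negative control wells and 1 = enniatin B 25 µM full block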). The note with it: S. cerevisiae pump-expressing triplex, Nile Red efflux flow cytometry; at 10 µM; stronger effect = higher value; the pumps come from Candida albicans.
The target in test [15] is ATP-binding cassette sub-family B member 6 (Homo sapiens) (UniProt Q9NP58). The test can be described thus: ABCB6 transporter inhibitors, pilot screen, K562-ABCB6 cells, flow cytometry, validation set (AID 588550;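 active means inhibition above the screen-wide mean plus 3 SD, about 51%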;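 further: 0% = DMSO wells and 100% = benzethonium chloride 70 µM positive control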). The note with it: K562-ABCB6 porphyrin accumulation, 1 h, at 10 µM, stronger effect = higher value.
Test [16] is described as follows: promoters of myeloid differentiation in arrested cells, primary screen, cell-based, GFP/MAC1 double positive, flow cytometry, validation set (AID 588685;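 active means differentiation response of at least 50%, scaled between solvent and reference control, from cells with both markers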;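 further: compound exposure lasts four days before antibody staining and flow analysis; 0% = DMSO wells and 100% = 5 µM fulvestrant positive control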). The note with it: ER-HoxA9 marrow cells, stronger effect = higher value, normalized: vehicle 0, fulvestrant 100.

Chain of ATP-binding cassette sub-family B member 6 (Homo sapiens) (Q9NP58 whole entry, looked up): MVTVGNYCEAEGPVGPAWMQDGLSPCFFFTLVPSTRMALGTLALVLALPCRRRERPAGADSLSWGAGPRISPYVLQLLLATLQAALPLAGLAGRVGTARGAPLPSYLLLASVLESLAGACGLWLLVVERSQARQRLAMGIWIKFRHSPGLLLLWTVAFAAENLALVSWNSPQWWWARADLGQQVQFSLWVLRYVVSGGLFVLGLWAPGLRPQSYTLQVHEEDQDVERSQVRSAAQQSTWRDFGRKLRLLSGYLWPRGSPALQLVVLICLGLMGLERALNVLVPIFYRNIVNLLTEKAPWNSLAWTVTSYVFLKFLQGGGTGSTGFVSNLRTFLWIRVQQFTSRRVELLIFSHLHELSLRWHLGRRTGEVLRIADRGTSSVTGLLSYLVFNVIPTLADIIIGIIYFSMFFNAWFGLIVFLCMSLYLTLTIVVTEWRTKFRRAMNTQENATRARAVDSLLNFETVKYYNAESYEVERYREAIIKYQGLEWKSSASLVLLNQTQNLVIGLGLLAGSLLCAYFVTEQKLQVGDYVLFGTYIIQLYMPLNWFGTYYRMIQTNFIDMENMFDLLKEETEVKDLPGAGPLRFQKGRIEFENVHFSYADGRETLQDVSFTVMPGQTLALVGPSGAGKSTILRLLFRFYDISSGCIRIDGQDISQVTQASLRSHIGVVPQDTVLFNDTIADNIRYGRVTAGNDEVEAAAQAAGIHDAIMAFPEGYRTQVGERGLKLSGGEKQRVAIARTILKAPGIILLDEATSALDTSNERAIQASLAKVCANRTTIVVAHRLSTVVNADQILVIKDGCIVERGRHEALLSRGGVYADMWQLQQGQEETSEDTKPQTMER
Chain of Beta-2 adrenergic receptor (Homo sapiens) (P07550 whole entry, looked up): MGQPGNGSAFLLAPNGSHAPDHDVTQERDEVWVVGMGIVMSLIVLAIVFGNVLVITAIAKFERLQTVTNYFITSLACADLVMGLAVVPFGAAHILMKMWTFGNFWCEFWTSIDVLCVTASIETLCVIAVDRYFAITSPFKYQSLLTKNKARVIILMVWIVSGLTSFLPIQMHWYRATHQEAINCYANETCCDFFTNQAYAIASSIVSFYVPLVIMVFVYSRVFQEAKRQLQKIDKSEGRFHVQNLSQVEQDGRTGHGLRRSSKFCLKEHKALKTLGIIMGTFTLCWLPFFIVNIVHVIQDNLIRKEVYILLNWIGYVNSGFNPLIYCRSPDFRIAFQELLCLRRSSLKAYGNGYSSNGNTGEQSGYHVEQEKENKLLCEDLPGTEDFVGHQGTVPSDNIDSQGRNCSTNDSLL
Chain of Beta-adrenergic receptor kinase 1 (Homo sapiens) (P25098 whole entry, looked up): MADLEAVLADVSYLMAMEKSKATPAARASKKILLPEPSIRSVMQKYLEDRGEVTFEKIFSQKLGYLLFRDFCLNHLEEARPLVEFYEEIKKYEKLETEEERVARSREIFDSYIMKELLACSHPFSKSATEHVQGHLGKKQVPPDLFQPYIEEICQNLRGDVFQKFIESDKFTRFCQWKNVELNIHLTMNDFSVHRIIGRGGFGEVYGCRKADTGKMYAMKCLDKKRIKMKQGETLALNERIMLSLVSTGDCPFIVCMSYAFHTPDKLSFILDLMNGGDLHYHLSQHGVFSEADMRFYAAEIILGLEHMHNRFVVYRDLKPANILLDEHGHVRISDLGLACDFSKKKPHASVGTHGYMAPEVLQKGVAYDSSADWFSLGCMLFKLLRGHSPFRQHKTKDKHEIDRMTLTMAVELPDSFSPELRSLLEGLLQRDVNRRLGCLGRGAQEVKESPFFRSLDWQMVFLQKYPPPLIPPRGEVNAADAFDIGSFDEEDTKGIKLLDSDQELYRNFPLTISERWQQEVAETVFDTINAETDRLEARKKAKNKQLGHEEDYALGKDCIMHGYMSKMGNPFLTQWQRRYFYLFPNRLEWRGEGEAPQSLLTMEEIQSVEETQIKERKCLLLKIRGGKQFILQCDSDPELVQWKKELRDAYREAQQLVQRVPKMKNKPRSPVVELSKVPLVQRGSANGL
Chain of Integrin beta-1 (Homo sapiens) + Integrin alpha-4 (Homo sapiens) (P05556 whole entry, looked up): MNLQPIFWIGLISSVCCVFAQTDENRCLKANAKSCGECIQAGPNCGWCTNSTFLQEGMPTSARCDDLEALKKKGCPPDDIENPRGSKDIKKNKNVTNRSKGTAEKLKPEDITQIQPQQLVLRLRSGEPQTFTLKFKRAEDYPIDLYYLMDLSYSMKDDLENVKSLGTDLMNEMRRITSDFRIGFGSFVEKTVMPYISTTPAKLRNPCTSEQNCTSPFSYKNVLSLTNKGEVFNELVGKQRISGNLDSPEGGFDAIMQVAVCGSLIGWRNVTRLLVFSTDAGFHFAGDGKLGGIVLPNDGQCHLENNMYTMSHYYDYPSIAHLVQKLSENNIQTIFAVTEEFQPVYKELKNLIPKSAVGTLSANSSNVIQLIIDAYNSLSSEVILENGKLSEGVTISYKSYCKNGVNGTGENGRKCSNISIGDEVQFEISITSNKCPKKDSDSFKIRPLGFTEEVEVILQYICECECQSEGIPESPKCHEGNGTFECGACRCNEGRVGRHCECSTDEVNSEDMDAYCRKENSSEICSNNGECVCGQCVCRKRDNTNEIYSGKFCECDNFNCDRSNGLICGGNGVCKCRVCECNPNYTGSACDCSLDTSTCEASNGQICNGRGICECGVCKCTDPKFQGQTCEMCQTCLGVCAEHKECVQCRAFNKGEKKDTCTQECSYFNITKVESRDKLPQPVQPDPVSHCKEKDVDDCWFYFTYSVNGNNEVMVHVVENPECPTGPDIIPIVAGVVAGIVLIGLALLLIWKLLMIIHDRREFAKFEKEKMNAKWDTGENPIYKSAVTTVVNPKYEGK
Chain of Integrin beta-1 (Homo sapiens) + Integrin alpha-4 (Homo sapiens) (P13612 whole entry, looked up): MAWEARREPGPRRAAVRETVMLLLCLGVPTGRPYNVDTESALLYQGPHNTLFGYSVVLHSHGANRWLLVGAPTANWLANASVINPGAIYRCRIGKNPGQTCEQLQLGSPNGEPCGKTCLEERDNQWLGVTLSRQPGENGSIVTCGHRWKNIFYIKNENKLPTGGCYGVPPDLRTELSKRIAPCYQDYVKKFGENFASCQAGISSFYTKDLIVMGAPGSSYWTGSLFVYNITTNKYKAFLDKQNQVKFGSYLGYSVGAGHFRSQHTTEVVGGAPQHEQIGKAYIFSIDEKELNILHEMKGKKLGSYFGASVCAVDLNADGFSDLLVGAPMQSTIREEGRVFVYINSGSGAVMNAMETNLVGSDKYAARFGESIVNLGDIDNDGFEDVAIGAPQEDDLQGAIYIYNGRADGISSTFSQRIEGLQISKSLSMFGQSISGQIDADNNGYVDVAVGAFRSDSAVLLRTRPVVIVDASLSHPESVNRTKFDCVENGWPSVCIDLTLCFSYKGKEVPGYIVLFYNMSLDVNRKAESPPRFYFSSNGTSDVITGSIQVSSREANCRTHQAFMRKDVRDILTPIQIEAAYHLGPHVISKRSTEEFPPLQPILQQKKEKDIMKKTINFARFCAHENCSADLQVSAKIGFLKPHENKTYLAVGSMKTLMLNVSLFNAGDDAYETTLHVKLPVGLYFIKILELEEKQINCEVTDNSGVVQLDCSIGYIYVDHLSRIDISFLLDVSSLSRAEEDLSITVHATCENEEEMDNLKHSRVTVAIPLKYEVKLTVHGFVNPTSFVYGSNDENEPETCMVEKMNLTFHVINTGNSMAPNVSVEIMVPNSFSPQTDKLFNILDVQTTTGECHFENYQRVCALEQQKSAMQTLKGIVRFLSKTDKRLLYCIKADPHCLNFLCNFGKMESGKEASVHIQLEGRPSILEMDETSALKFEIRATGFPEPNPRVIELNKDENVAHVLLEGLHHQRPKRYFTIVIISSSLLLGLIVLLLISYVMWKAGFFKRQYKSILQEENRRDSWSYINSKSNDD
Chain of AP-2 complex subunit beta (Homo sapiens) (P63010 whole entry, looked up, the tested form may be a part, one chain of several): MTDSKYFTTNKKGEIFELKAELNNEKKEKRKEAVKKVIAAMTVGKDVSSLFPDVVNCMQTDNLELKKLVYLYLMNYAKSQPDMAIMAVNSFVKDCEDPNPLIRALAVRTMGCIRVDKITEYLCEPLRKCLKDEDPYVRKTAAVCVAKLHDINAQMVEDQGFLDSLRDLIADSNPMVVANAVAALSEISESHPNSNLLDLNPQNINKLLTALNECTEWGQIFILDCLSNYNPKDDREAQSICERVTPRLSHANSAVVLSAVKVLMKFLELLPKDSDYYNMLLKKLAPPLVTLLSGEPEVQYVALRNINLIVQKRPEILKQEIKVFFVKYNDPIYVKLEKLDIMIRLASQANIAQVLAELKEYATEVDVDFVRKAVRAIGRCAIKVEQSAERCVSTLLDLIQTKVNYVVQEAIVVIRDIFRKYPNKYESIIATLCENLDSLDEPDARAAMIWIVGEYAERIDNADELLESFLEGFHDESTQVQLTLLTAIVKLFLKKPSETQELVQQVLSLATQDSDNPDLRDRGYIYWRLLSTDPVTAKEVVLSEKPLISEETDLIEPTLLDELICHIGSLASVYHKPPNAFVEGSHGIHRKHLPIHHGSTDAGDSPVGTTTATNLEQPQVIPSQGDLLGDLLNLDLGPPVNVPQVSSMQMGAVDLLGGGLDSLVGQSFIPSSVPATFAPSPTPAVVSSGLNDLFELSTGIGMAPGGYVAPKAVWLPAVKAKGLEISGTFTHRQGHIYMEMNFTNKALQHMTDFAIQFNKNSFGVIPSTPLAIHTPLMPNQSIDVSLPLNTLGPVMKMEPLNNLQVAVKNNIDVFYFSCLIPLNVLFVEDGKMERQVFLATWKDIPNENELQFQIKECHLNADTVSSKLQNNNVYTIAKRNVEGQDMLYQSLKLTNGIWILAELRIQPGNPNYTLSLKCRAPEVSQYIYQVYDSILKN

On to `CN1CC2CCCC3(C1)C(=O)NC1(CCCCC1)N=C23` (stereo not given), for which the percent of DMSO control GFP in [1] is 105% (inactive). For the same compound, the GFP response vs DMSO in test [2] is 105% (inactive); in test [4] it was 97.3% (inactive). In addition, in test [3], the percent response of DMSO control was 111% (inactive). Besides, the GFP response, % of DMSO in test [5] was 107% (inactive). In addition, the double positive events in [6] stood at 58.9%. The vesicle binding response in [6] is 281% (inactive). Moreover, the inhibition in test [7] was 3.7% (inactive); in [11], -5.67% (inactive); in test [15] it was 1% (inactive). Also, in test [8], the superoxide response (% of plate) is 103% (inactive). Further, the aptamer binding inhibition in [9] is 1% (inactive). Also, the figures for the response in [10] and in test [12] were -7.22% (inactive) and 3.54% (inactive), respectively. Besides, the binding (% of control) in [13] was 99% (inactive). In [14], the efflux inhibition (fraction of control) is -0.26 (inactive). Also, the differentiation response in test [16] was -6.6% (inactive).

On to `COc1cc(OC)c2c(C)c(Cl)c(=O)oc2c1`, for which, in test [1], the percent of DMSO control GFP was 102% (inactive). Moreover, the GFP response vs DMSO in [2] is 104% (inactive); in test [4] it was 113% (inactive). For the same compound, the percent response of DMSO control in [3] is 105% (inactive). In test [5], the GFP response, % of DMSO was 99.1% (inactive). Further, the double positive events in test [6] stood at 56.7%. In addition, in [6], the vesicle binding response was 92.7% (inactive). Besides, the inhibition in test [7] was 2.66% (inactive); in test [11], -8.58% (inactive); in test [15], -9% (inactive). Further, the superoxide response (% of plate) in test [8] is 90.2% (inactive). Moreover, in test [9], the aptamer binding inhibition is -3% (inactive). Further, the response in [10] is -6.2% (inactive); in test [12], 1.24% (inactive). Also, the binding (% of control) in test [13] was 100% (inactive). Besides, the efflux inhibition (fraction of control) in test [14] was -0.1 (inactive). Also, in test [16], the differentiation response was 0.24% (inactive).

As to `COCc1cc(=O)[nH]c(/N=C(\N)Nc2ccc(Oc3ccccc3)cc2)n1`, the percent of DMSO control GFP in test [1] is 96.9% (inactive). Further, the values for the GFP response vs DMSO in test [2] and in [4] were 118% (inactive) and 109% (inactive), respectively. In addition, in [3], the percent response of DMSO control was 83.4% (inactive). For the same compound, the GFP response, % of DMSO in [5] was 97.8% (inactive). Also, in test [6], the double positive events is 60.6%. Also, the vesicle binding response in test [6] is 216% (inactive). For the same compound, the inhibition in [7] is -1.79% (inactive); in test [11], -1.38% (inactive); in [15], 12% (inactive). For the same compound, the superoxide response (% of plate) in [8] is 94.8% (inactive). Also, the aptamer binding inhibition in [9] was 2% (inactive). For the same compound, the response in test [10] is 17.9% (inactive); in test [12], -1.49% (inactive). Besides, the binding (% of control) in test [13] is 99.3% (inactive). For the same compound, in [14], the efflux inhibition (fraction of control) is 0.01 (inactive). In addition, the differentiation response in test [16] was 10.4% (inactive).

In the case of `CC1CCN(CCOCCOc2ccccc2Br)CC1`, the percent of DMSO control GFP in test [1] is 102% (inactive). The GFP response vs DMSO in test [2] is 103% (inactive); in test [4], 86.8% (inactive). Besides, the percent response of DMSO control in test [3] is 93.1% (inactive). Further, the GFP response, % of DMSO in [5] was 97.2% (inactive). Moreover, the double positive events in test [6] came out at 54.8%. Besides, the vesicle binding response in test [6] is 167% (inactive). Also, the figures for the inhibition in test [7], in test [11] and in test [15] were 8.88% (inactive), -6.16% (inactive) and -4% (inactive), respectively. In addition, the superoxide response (% of plate) in test [8] was 95.8% (inactive). In test [9], the aptamer binding inhibition is 0% (inactive). Further, the response in test [10] was -4.72% (inactive); in test [12], -0.14% (inactive). Also, the binding (% of control) in test [13] is 95.6% (inactive). In addition, the efflux inhibition (fraction of control) in [14] is -0.17 (inactive). The differentiation response in test [16] is 15.9% (inactive).

`CC12CN3CC(C)(CN(C1)C3c1ccc([N+](=O)[O-])o1)C2` (stereo not given): the percent of DMSO control GFP in [1] is 102% (inactive). Moreover, the GFP response vs DMSO in [2] is 101% (inactive); in test [4] it was 96% (inactive). The percent response of DMSO control in test [3] was 95.4% (inactive). Moreover, the GFP response, % of DMSO in [5] is 91.5% (inactive). In [6], this compound displayed a double positive events of 64.6%. For the same compound, in test [6], the vesicle binding response is 1050% (inactive). In addition, the inhibition in test [7] is 12% (inactive); in [11], 1.92% (inactive); in test [15] it was -9% (inactive). In addition, in test [8], the superoxide response (% of plate) is 111% (inactive). Besides, the aptamer binding inhibition in test [9] was 5% (inactive). Moreover, the response in test [10] was -5.46% (inactive); in [12], 2.45% (inactive). Further, the binding (% of control) in test [13] was 93.8% (inactive). For the same compound, the efflux inhibition (fraction of control) in test [14] is -0.1 (inactive). Moreover, the differentiation response in [16] is 7.09% (inactive).
